Results from ChEMBL document CHEMBL4513146, “CO-ADD screening of Karazin Kharkiv National University (Ukraine) compounds”.
Entries with a potency or affinity are not part of this list.

Each molecule was assayed on Staphylococcus aureus. Conditions: Concentration 32 ug.mL-1;; ASSAY_TEST Inhibition of Bacterial Growth; detection method Absorption (OD600); MEDIA CAMHB; plate type 384well; NBS; CORNING #3640; time 18 hr.
With `COc1cccc(CSc2nnc3c(=O)n(-c4ccccc4OC)ccn23)c1` the Inhibition was -2.45%. `CC(C)Cn1c(=O)c2sccc2n2c(=O)n(Cc3ccc(Cl)cc3)nc12` gave an Inhibition of -2.34%. `CC(C)Cn1c(=O)c2sccc2n2c(=O)n(CC(=O)N3CCC(Cc4ccccc4)CC3)nc12` showed an Inhibition of -13.33%. For `CSc1cccc(NC(=O)Cn2nc3ccc(-c4ccccc4)nn3c2=O)c1`, the Inhibition was -12.73%. Molecule `CCc1nnc2c(SCC(=O)Nc3cccc(C(C)=O)c3)nc3ccccc3n12` has an Inhibition of 2.41%. Molecule `Cc1ccc(-c2ccc3nn(Cc4ccc(N5CCCC5=O)cc4)c(=O)n3n2)cc1` has an Inhibition of 5.05%. Molecule `Cc1ccc(C)c(NC(=O)Cn2nc3c(N4CCCC(C)C4)nccn3c2=O)c1` (stereo not given) has an Inhibition of -2.35%. With `Cc1cccc(C)c1NC(=O)Cn1nc2n(C)c(=O)c3c(c(-c4ccccc4)cn3C)n2c1=O` the Inhibition was 8.81%. Work on `CCOC(=O)c1ccccc1NC(=O)CSc1nnc2ccc(C(=O)Nc3cccc(F)c3)cn12` yielded an Inhibition of 9.51%. `C=Cc1ccc(Cn2nc3c(=O)n(-c4cccc(Cl)c4C)ccn3c2=O)cc1` gave an Inhibition of -2.71%. `Cc1ccccc1N1CCN(c2nccn3c(=O)n(CC(=O)NCc4ccc(Cl)cc4)nc23)CC1` showed an Inhibition of 13.83%. `COc1ccc(OC)c(NC(=O)Cn2nc3c(SCc4ccc(Cl)cc4)nccn3c2=O)c1` gave an Inhibition of -7.47%. `COC(=O)c1ccc(NC(=O)Cn2nc3c4cc(-c5ccc(OC)cc5)nn4ccn3c2=O)cc1` showed an Inhibition of 11.91%. Molecule `CCOC(=O)c1ccccc1NC(=O)CSc1nc2ccccc2n2c(C(C)C)nnc12` has an Inhibition of 6%. Molecule `CCOc1ccccc1NC(=O)Cn1nc2c3cc(-c4ccc(OC)cc4)nn3ccn2c1=O` has an Inhibition of 2.23%. `CCc1ccc(Cn2c(=O)c3sccc3n3c(=O)n(Cc4c(F)cccc4Cl)nc23)cc1` was tested, and the Inhibition was 3.47%. For `N#Cc1ccc(NC(=O)CSc2nnc3c4cc(-c5ccc(F)cc5)nn4ccn23)cc1`, the Inhibition was 5.96%. With `CC(C)(C)Sc1ccc2nn(CC(=O)Nc3ccc(Cl)cc3)c(=O)n2n1` the Inhibition was 3.13%. `CCc1ccc(NC(=O)Cn2nc3c(Sc4ccccc4)nccn3c2=O)cc1` was tested, and the Inhibition was 6.66%. With `COc1cccc(C(=O)Cn2nc3n(CCC(C)C)c(=O)c4sccc4n3c2=O)c1` the Inhibition was -4.77%. Molecule `C=Cc1ccc(CN(c2ccc(C(C)C)cc2)S(=O)(=O)c2cccn3c(C)nnc23)cc1` has an Inhibition of -12.1%. `CCOC(=O)c1ccccc1NC(=O)Cn1nc2c(Oc3ccccc3)nccn2c1=O` gave an Inhibition of 12.16%. For `Cc1ccc(-c2ccc3nn(Cc4nc(-c5ccc(Cl)cc5)no4)c(=O)n3n2)cc1C`, the Inhibition was 0%. `COc1cc(OC)c(NC(=O)Cn2nc3ccc(Sc4ccc(C)cc4)nn3c2=O)cc1Cl` showed an Inhibition of -4.96%. Work on `O=C(CCc1nnc2c(N3CCCCC3)nc3ccccc3n12)NCc1ccc(Br)cc1` yielded an Inhibition of 2.96%. With `Cc1ccc(-c2cc3c4nnc(CCC(=O)NCCCc5ccccc5)n4ccn3n2)cc1C` the Inhibition was 6.48%. In the case of `COc1ccccc1NC(=O)Cn1nc2c(Sc3ccccc3)nccn2c1=O`, the Inhibition is reported as -14.27%. `Cc1ccc(NC(=O)Cn2nc3c(SC4CCCCC4)nccn3c2=O)cc1` gave an Inhibition of 10.51%. Molecule `Cc1cc2nn(CC(=O)Nc3ccc(F)cc3C)c(=O)n2c(Nc2ccc(F)cc2)n1` has an Inhibition of 9.22%. `Cc1ccc(NC(=O)Cn2nc3c(SCc4ccccc4)nccn3c2=O)cc1C` gave an Inhibition of 6.06%. `CCOc1ccc(-n2ccn3c(SC(C)C(=O)Nc4ccc(OC)cc4)nnc3c2=O)cc1` (stereo not given) was tested, and the Inhibition was 5.98%. With `COc1ccc(NC(=O)c2ccc3nn(CC(=O)Nc4ccc5c(c4)OCCO5)c(=O)n3c2)cc1` the Inhibition was 0.27%. In the case of `Cc1ccc(-c2ccc3nn(Cc4c(F)cccc4Cl)c(=O)n3n2)cc1`, the Inhibition is reported as 14.3%. Work on `COc1cc(NC(=O)CSc2nnc3c(=O)n(-c4ccccc4)ccn23)cc(OC)c1` yielded an Inhibition of 14.02%. Work on `Cc1cc(C)cc(Nc2nc(C)cc3nn(CC(=O)Nc4cccc(Cl)c4)c(=O)n23)c1` yielded an Inhibition of 6.53%. `CC(C)Cn1c(=O)c2sccc2n2c(=O)n(CC(=O)NC(C)C)nc12` was tested, and the Inhibition was -11.46%. For `CCc1cccc(NC(=O)CSc2nnc3c(=O)n(-c4ccccc4)ccn23)c1`, the Inhibition was 0.07%. `Cc1ccccc1CSc1nnc2c(=O)n(-c3ccc(Br)cc3)ccn12` was tested, and the Inhibition was 1.11%. `COc1ccc(C(C)NC(=O)CCc2nnc3ccc(-c4ccc(C)cc4)nn23)cc1OC` (stereo not given) was tested, and the Inhibition was 4.62%. `O=C(CCc1nnc2c(N3CCCCC3)nc3ccccc3n12)NCc1ccc(F)cc1` gave an Inhibition of 1.77%.

What follows are molecules tested on Escherichia coli. Conditions: Concentration 32 ug.mL-1;; ASSAY_TEST Inhibition of Bacterial Growth; detection method Absorption (OD600); MEDIA CAMHB; plate type 384well; NBS; CORNING #3640; time 18 hr.
With `COc1cccc(CSc2nnc3c(=O)n(-c4ccccc4OC)ccn23)c1` the Inhibition was 1.01%. In the case of `CC(C)Cn1c(=O)c2sccc2n2c(=O)n(Cc3ccc(Cl)cc3)nc12`, the Inhibition is reported as 0.89%. With `CC(C)Cn1c(=O)c2sccc2n2c(=O)n(CC(=O)N3CCC(Cc4ccccc4)CC3)nc12` the Inhibition was -14.95%. Work on `CSc1cccc(NC(=O)Cn2nc3ccc(-c4ccccc4)nn3c2=O)c1` yielded an Inhibition of -15.49%. `CCc1nnc2c(SCC(=O)Nc3cccc(C(C)=O)c3)nc3ccccc3n12` gave an Inhibition of 4.71%. With `Cc1ccc(-c2ccc3nn(Cc4ccc(N5CCCC5=O)cc4)c(=O)n3n2)cc1` the Inhibition was -5.45%. `Cc1ccc(C)c(NC(=O)Cn2nc3c(N4CCCC(C)C4)nccn3c2=O)c1` (stereo not given) was tested, and the Inhibition was -6.19%. `Cc1cccc(C)c1NC(=O)Cn1nc2n(C)c(=O)c3c(c(-c4ccccc4)cn3C)n2c1=O` showed an Inhibition of 0.54%. Molecule `CCOC(=O)c1ccccc1NC(=O)CSc1nnc2ccc(C(=O)Nc3cccc(F)c3)cn12` has an Inhibition of -2.64%. In the case of `C=Cc1ccc(Cn2nc3c(=O)n(-c4cccc(Cl)c4C)ccn3c2=O)cc1`, the Inhibition is reported as -4.95%. `Cc1ccccc1N1CCN(c2nccn3c(=O)n(CC(=O)NCc4ccc(Cl)cc4)nc23)CC1` gave an Inhibition of -3.79%. For `COc1ccc(OC)c(NC(=O)Cn2nc3c(SCc4ccc(Cl)cc4)nccn3c2=O)c1`, the Inhibition was -4.33%. `COC(=O)c1ccc(NC(=O)Cn2nc3c4cc(-c5ccc(OC)cc5)nn4ccn3c2=O)cc1` showed an Inhibition of 3.86%. Work on `CCOC(=O)c1ccccc1NC(=O)CSc1nc2ccccc2n2c(C(C)C)nnc12` yielded an Inhibition of -2.48%. `CCOc1ccccc1NC(=O)Cn1nc2c3cc(-c4ccc(OC)cc4)nn3ccn2c1=O` was tested, and the Inhibition was 5.35%. Molecule `CCc1ccc(Cn2c(=O)c3sccc3n3c(=O)n(Cc4c(F)cccc4Cl)nc23)cc1` has an Inhibition of -8.75%. In the case of `N#Cc1ccc(NC(=O)CSc2nnc3c4cc(-c5ccc(F)cc5)nn4ccn23)cc1`, the Inhibition is reported as -4.2%. `CC(C)(C)Sc1ccc2nn(CC(=O)Nc3ccc(Cl)cc3)c(=O)n2n1` was tested, and the Inhibition was 0.89%. Work on `CCc1ccc(NC(=O)Cn2nc3c(Sc4ccccc4)nccn3c2=O)cc1` yielded an Inhibition of -4.33%. In the case of `COc1cccc(C(=O)Cn2nc3n(CCC(C)C)c(=O)c4sccc4n3c2=O)c1`, the Inhibition is reported as -5.88%. `C=Cc1ccc(CN(c2ccc(C(C)C)cc2)S(=O)(=O)c2cccn3c(C)nnc23)cc1` gave an Inhibition of 1.96%. Work on `CCOC(=O)c1ccccc1NC(=O)Cn1nc2c(Oc3ccccc3)nccn2c1=O` yielded an Inhibition of 1.14%. With `Cc1ccc(-c2ccc3nn(Cc4nc(-c5ccc(Cl)cc5)no4)c(=O)n3n2)cc1C` the Inhibition was -6.42%. `COc1cc(OC)c(NC(=O)Cn2nc3ccc(Sc4ccc(C)cc4)nn3c2=O)cc1Cl` showed an Inhibition of -10.5%. For `O=C(CCc1nnc2c(N3CCCCC3)nc3ccccc3n12)NCc1ccc(Br)cc1`, the Inhibition was -5.93%. In the case of `Cc1ccc(-c2cc3c4nnc(CCC(=O)NCCCc5ccccc5)n4ccn3n2)cc1C`, the Inhibition is reported as 1.28%. With `COc1ccccc1NC(=O)Cn1nc2c(Sc3ccccc3)nccn2c1=O` the Inhibition was -3.78%. Work on `Cc1ccc(NC(=O)Cn2nc3c(SC4CCCCC4)nccn3c2=O)cc1` yielded an Inhibition of -0.3%. `Cc1cc2nn(CC(=O)Nc3ccc(F)cc3C)c(=O)n2c(Nc2ccc(F)cc2)n1` gave an Inhibition of -3.34%. In the case of `Cc1ccc(NC(=O)Cn2nc3c(SCc4ccccc4)nccn3c2=O)cc1C`, the Inhibition is reported as -10.79%. Work on `CCOc1ccc(-n2ccn3c(SC(C)C(=O)Nc4ccc(OC)cc4)nnc3c2=O)cc1` (stereo not given) yielded an Inhibition of -5.92%. In the case of `COc1ccc(NC(=O)c2ccc3nn(CC(=O)Nc4ccc5c(c4)OCCO5)c(=O)n3c2)cc1`, the Inhibition is reported as -8.29%. In the case of `Cc1ccc(-c2ccc3nn(Cc4c(F)cccc4Cl)c(=O)n3n2)cc1`, the Inhibition is reported as -0.36%. In the case of `COc1cc(NC(=O)CSc2nnc3c(=O)n(-c4ccccc4)ccn23)cc(OC)c1`, the Inhibition is reported as 0.85%. In the case of `Cc1cc(C)cc(Nc2nc(C)cc3nn(CC(=O)Nc4cccc(Cl)c4)c(=O)n23)c1`, the Inhibition is reported as -7.17%. `CC(C)Cn1c(=O)c2sccc2n2c(=O)n(CC(=O)NC(C)C)nc12` was tested, and the Inhibition was 2.58%. Work on `CCc1cccc(NC(=O)CSc2nnc3c(=O)n(-c4ccccc4)ccn23)c1` yielded an Inhibition of -11.7%. With `Cc1ccccc1CSc1nnc2c(=O)n(-c3ccc(Br)cc3)ccn12` the Inhibition was -8.83%. For `COc1ccc(C(C)NC(=O)CCc2nnc3ccc(-c4ccc(C)cc4)nn23)cc1OC` (stereo not given), the Inhibition was 2.29%. `O=C(CCc1nnc2c(N3CCCCC3)nc3ccccc3n12)NCc1ccc(F)cc1` was tested, and the Inhibition was -4.75%.
